Assay outcomes: PubChem BioAssay, National Center for Advancing Translational Sciences (NCATS)
VDR inh – Inhibitors of the vitamin D receptor (VDR): qHTS | Vitamin D3 receptor (Homo sapiens), P11473 | VDR-SRC2-3 peptide fluorescence polarization, 2 h | Potency, µM, for inactives: max response, negative = inhibition, actives largely listed as inhibitors | 400,000 tested, 0.93% active | AID 504847, 2011
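After 23 nl compound addition and a short centrifugation, plates sat for 2 hours at ambient temperature; polarization of fluorescence then indicated loss of VDR binding to peptide SRC2-3.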
TDP1 cell noCPT – qHTS for Inhibitors of human tyrosyl-DNA phosphodiesterase 1 (TDP1): qHTS in cells in absence of CPT; DT40 Tdp1-/- hTDP1 cells, no CPT, ATP luminescence, 48 h; Potency, µM (doses to about 46.2 µM), without a hit: at the highest dose activity change, negative = growth inhibition, most hits filed as inhibitors; 420,000 tested, 15% active; also: nearly all actives have a fitted effect of over 55% in size
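A cellular qHTS used chicken DT40 cells lacking endogenous Tdp1 but carrying stably transfected human TDP1. Compounds were applied without camptothecin, and cell growth kinetics were judged by ATP-dependent luminescence after ≥48 hr.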
PLK1 PBD block – qHTS for Inhibitors of PLK1-PDB (polo-like kinase 1 - polo-box domain): Primary Screen. Serine/threonine-protein kinase PLK1 (Homo sapiens), P53350. Plk1 PBD binding of FITC phosphopeptide, fluorescence polarization. Potency, µM, for inactives: max response, negative = inhibition, actives largely listed as inhibitors. 360,000 tested, 2.8% active; also: series mostly up to about 57 µM; nearly all actives have a fitted effect of over 65% in size
Target sequence (P53350 whole entry, looked up, the tested form may be a part): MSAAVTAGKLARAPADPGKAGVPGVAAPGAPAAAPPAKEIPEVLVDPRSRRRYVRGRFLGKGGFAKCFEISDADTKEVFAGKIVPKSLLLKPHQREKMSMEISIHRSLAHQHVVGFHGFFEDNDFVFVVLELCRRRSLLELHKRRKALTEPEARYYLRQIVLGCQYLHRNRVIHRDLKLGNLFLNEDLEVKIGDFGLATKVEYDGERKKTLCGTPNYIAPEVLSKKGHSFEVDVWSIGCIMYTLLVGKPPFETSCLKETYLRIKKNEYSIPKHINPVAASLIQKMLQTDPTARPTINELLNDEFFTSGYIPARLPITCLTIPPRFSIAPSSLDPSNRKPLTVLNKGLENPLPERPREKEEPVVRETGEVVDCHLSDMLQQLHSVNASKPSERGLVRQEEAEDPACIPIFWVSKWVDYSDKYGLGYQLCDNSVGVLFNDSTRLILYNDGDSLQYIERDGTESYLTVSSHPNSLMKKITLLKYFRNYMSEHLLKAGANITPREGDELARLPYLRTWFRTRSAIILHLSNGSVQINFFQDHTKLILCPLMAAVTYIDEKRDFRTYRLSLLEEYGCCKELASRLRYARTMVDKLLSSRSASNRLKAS
TDP1 cell CPT – qHTS for Inhibitors of human tyrosyl-DNA phosphodiesterase 1 (TDP1): qHTS in cells in presence of CPT. AID 686979, 2013. 420,000 tested, 12% active. Potency, µM (top dose mostly 46.2 µM), inactives show top-dose activity change, negative = growth inhibition, actives largely listed as inhibitors. chicken DT40 Tdp1-/-;hTDP1 cells + 20 nM CPT, ATP luminescence, 48 h; also: nearly all actives have a fitted effect of over 55% in size
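Chicken DT40 Tdp1-/- cells stably complemented with human TDP1 were seeded at 400 cells/well in medium containing 20 nM camptothecin, exposed to pin-transferred compounds, and grown at 37 °C for at least 48 hr. Viability was read as ATP luminescence.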
KAT2A inh – qHTS Assay for Inhibitors of GCN5L2; AID 504327, 2011; 390,000 tested, 0.21% active; Histone acetyltransferase KAT2A (Homo sapiens), Q92830; GCN5L2 HAT assay, ThioGlo1 CoA-SH fluorescence; Potency, µM (highest dose often 58.9 µM), for the others: at the top dose activity change, negative = inhibition, hits mostly inhibitors
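qHTS, 1536-well. 20nM enzyme, pH 7.5 HEPES/EDTA/Tween-20 buffer; 15 min compound preinc., RT. Start: 75uM H3(1-25), 70uM AcCoA, 50uM ThioGlo1. Read Ex340/Em540 at t=0 (autofluorescence flag) and t=20 min.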
TDP1 block – qHTS Assay for Inhibitors of Tyrosyl-DNA Phosphodiesterase (TDP1) | Tyrosyl-DNA phosphodiesterase 1 (Homo sapiens), Q9NUW8 | recombinant TDP1, AlphaScreen DNA substrate cleavage | Potency, µM (titrated, usually from 130 µM), for inactives: at the highest dose activity change, negative = inhibition, most hits filed as inhibitors | 350,000 tested, 0.28% active | AID 485290, 2010; also: nearly all actives have a fitted effect of over 40% in size
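Steps: enzyme plus compound, 15 min RT; add biotin/phosphotyrosine-FITC oligonucleotide (15 nM final), react 5 min; add donor/acceptor beads (10 ug/ml final), 10 min; read AlphaScreen. Tdp1 at 1 nM final.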
Active calls of the source: *; ? = inconclusive; . = no result given. Most compounds without a hit are left out; they make up all but 18% or so of the library. Calls follow the shape of the dose curve; as a rule, active = well fitted curve in the direction sought with a large enough effect; inconclusive = small, poorly fitted or top-dose-only effect, or another doubt; inactive = no such curve, though single readings can be large; an effect the other way counts as inactive or inconclusive. % is scaled to controls: 0 for no effect and ±100 for the full control effect; potency is read from the fitted curve at half-maximal effect.

SMILES	VDR inh	TDP1 cell noCPT	PLK1 PBD block	TDP1 cell CPT	KAT2A inh	TDP1 block
CCN(CC)C(=O)CC(c1ccc(OC)cc1)c1c(OC)cc(OC)c2c(-c3ccccc3)cc(=O)oc12 (centres undefined)	-2.7%	.	.	.	.	17.8µM*
COc1ccc(C2CC(=O)c3cc(-c4nc(-c5cccc([N+](=O)[O-])c5)cs4)c(=O)n(-c4cccc(C)c4)c3C2)cc1 (centres undefined)	-15.9%	-3.8%	.	-0.5%	-4.5%	4.5%
CCc1ccc(NC(=O)C2CCCN(c3nn4cc(-c5ccc(OC)cc5)nc4s3)C2)cc1 (centres undefined)	10.0%	13µM*	.	?	-1.7%	-5.0%
CCN(CC)S(=O)(=O)c1cc(NC(=O)COC(=O)Cn2cnc3ccccc32)ccc1C	-10.7%	1.1%	4.5%	-24.4%	-1.9%	0.6%
CN(Cc1ccccc1)c1nc2c(S(=O)(=O)c3cccc(Cl)c3)nnn2c2ccsc12	0.1%	?	.	?	-4.2%	2.6%
CCC(=O)NC(c1ccc2c(c1)OCO2)c1cc(Cl)c2cccnc2c1O (centres undefined)	.	.	.	.	.	-0.1%
Cn1c(O)c(N=NC(=O)C2COc3ccccc3O2)c2ccccc21 (centres undefined)	-21.3%	?	26.7µM*	?	-8.1%	8.4%
Cc1cc(OCC(=O)OCC(=O)N2CCc3ccccc3C2)ccc1Cl	13.2%	15.7%	-2.7%	6.6%	-5.9%	-16.1%
Cc1cc(Br)cn2c(Cc3cccc(F)c3)c(-c3ccc(C#N)cc3)nc12	.	?	3.9%	18.4µM*	.	.
Cc1cc(Br)ccc1NC(=O)CN(C)C(=O)COc1cccc2c1OC(C)(C)C2	-4.2%	-21.0%	-6.4%	-18.5%	0.3%	.
COc1ccc2cc3cc(C(=O)NCCN4CCN(Cc5ccccc5)CC4)oc3nc2c1	20.4%	20.6µM*	1.1%	-28.3%	?	5.2%
O=C(Cc1ccccc1)Nc1ccc2oc(-c3cccnc3)nc2c1	5.6%	-23.8%	-3.8%	-21.5%	-4.9%	-2.2%
CCOC(=O)c1ccc(-n2c(N)c(C(=O)NCc3ccco3)sc2=S)cc1	?	-19.3%	23.8µM*	-24.5%	-25.6%	4.4%
CCOc1cc(CN2CCCC(N3CCN(c4ccc(F)cc4)CC3)C2)ccc1OC (centres undefined)	3.1%	?	2.4%	16.4µM*	-33.7%	.
CC(C)c1ccc(C2c3c(oc4ccc(Cl)cc4c3=O)C(=O)N2CCCN2CCOCC2)cc1 (centres undefined)	2.6%	?	.	18.4µM*	-8.1%	2.9%
CCCn1c(=NC(=O)CCS(=O)(=O)c2ccccc2)sc2cc(S(N)(=O)=O)ccc21	8.1%	20.6µM*	-17.5%	20.6µM*	-2.0%	-7.0%
Cc1ccc(S(=O)(=O)N2CCc3ccccc3C2CN2C(=O)c3ccccc3C2=O)cc1 (centres undefined)	-19.9%	11.2µM*	-4.3%	22.4µM*	-6.9%	0.0%
Clc1ccc(-c2noc3c2-c2nc(Cc4cccc5ccccc45)sc2CC3)cc1	-9.6%	10.7%	?	2.2%	-5.4%	.
S=C(Nc1ccccc1Oc1ccccc1)NC1CCCC1	12.9%	18.4µM*	1.4%	?	-0.4%	5.5%
O=C(CNC(=O)c1ccccc1F)NCCOc1ccccc1Cl	-9.3%	29.6%	26.7µM*	-8.5%	-1.0%	3.0%
CC12CN3CC(C)(CN(C1)C3c1ccc3c(c1)OCO3)C2=O (centres undefined)	-6.5%	13.0%	-1.5%	-1.5%	0.9%	4.5%
Cc1cc([N+](=O)[O-])cc2c1NC(c1ccccn1)C1CC=CC21 (centres undefined)	-19.2%	-21.7%	?	?	1.7%	8.3%
